# Test results from PubChem BioAssay AID887 (National Center for Advancing Translational Sciences (NCATS), 2007).
# Among all 74,000 compounds or so, about 1,100 (1.5%) were called active. Entries that show only a call come without a potency. Roughly 5% stayed inconclusive and do not appear here. Calls come from the whole dose curve; as a rule, active = well fitted inhibition curve with a large enough effect; inconclusive = small, poorly fitted or top-dose-only effect; inactive = no such curve, though single readings can be large or run the other way. The full list was thinned out, with actives kept by preference.
# Biological target: Polyunsaturated fatty acid lipoxygenase ALOX15 (Homo sapiens) (UniProt P16050)
# Sequence (P16050 whole entry, looked up): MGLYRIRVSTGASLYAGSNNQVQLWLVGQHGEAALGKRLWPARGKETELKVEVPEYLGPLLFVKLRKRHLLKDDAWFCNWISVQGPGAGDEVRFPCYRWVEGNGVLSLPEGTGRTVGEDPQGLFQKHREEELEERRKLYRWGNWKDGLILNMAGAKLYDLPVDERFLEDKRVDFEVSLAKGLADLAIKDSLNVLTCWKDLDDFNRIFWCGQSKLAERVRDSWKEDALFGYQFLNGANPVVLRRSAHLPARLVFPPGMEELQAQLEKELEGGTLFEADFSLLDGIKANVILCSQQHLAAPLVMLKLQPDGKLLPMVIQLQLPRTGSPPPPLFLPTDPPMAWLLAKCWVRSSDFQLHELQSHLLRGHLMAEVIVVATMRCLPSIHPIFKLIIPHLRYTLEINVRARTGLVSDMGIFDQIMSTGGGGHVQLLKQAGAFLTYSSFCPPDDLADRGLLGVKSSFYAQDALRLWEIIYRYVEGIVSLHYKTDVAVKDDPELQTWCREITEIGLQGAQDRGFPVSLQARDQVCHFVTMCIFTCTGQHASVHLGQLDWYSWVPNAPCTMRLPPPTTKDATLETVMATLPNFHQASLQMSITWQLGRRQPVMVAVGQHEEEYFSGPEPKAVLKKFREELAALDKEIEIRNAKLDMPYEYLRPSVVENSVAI
# Test: qHTS Assay for Inhibitors of 15-hLO (15-human lipoxygenase); note: nearly all actives have a fitted effect of over 55% in size
# Conditions: purified 15hLO-1, xylenol orange hydroperoxide absorbance; series mostly up to 57.1 µM
# Excerpt: Assay Overview: NIH Molecular Libraries Screening Centers Network [MLSCN] NIH Chemical Genomics Center [NCGC] MLSCN Grant: MH081283-01A1 PI Name: Holman, T.R., University of California, Santa Cruz Human lipoxygenase 15hLO-1 is a member of the closely related lipoxygenase family of enzymes which catalyze the site-specific oxidation of arachidonic acid to various hormone precursor molecules and as such is a candidate for drug development in a variety of disease areas, such as cancer and inflammation. Inhibition of 15hLO-1 activity was screened by utilizing arachidonic acid as a substrate. The extent of hydroperoxide product formation was measured by a secondary chromogenic reaction in which xylenol orange (XO, Sigma-Aldrich, cat. number 39,818-7) reacts with the ferric ions produced from the reaction between the hydroperoxide and ferrous ions. The Fe(III)-XO complex is characterized with red-shifted absorbance at 560 nm. A purified preparation of human 15hLO-1 was supplied by Professor Ted Holman, University of California, Santa Cruz.
# Assay Protocol: Buffer: 25 mM Hepes pH 7.5, 0.01% Triton X-100. Reagents/Controls: Buffer in columns 3 and 4 as negative control (no enzyme). Substrate solution: 50 uM arachidonic acid (Sigma-Aldrich, St. Louis, MO) final concentration dispensed throughout the plate. Enzyme: 40 nM 15hLO-1 final concentration in columns 1, 2, 5-48. Column 1 is neutral (100% activity). Column 2 contained pin-transferred titration of NDGA (nordihidroguaiaretic acid, Sigma-Aldrich, N 5023, top concentration 10 mM in DMSO, then 1:2 dilution in duplicate). (Dilution factor: 23 nL into 4 uL.) Chromogenic detection reagent (divalent iron/xylenol orange, Fe-XO): 200 uM xylenol orange plus 300 uM ferrous ammonium sulfate prepared freshly in 50 mM sulfuric acid. Assay Steps: Three uL of enzyme were dispensed to 1536-well Greiner black clear bottom plates. Compounds and controls (23 nL) were transferred via Kalypsys PinTool. The plates were incubated for 15 min at room temperature, and then 1 uL of substrate solution was added to start the reaction. After room temperature incubation for 6 minutes, 4 uL of Fe-XO solution was added to each well followed by a short spin (1000 rpm, 15 sec) and the plates were then incubated for 30 min. The absorbance at 405 and 573 nm were measured using ViewLux (Perkin-Elmer) High-throughput CCD imager and absorbance protocol settings. The 573-to-405 absorbance ratio was used to compute reaction progress.
# Potency is the fitted concentration of half-maximal effect.
row,Compound,Potency
1,CNCC[C@H](Oc1ccc(C(F)(F)F)cc1)c1ccccc1,inactive
2,CC[C@@H]1CN2CC[C@@H]1C[C@H]2[C@H](O)c1ccnc2ccc(OC)cc12,inactive
3,CC(C)(Cc1c[nH]c2ccc(Cl)cc12)NCCOc1ccccc1OCC1CC1,12.6 µM (active)
4,CN(C)C1C(=O)C(C(N)=O)=C(O)[C@@]2(O)C(=O)C3=C(O)c4c(O)cccc4[C@@](C)(O)C3C[C@@H]12 (stereo not given in full),inactive
5,Clc1ccc(C(c2ccc(Cl)cc2)n2cc[n+](C[C@@H](OCc3ccc(Cl)cc3Cl)c3ccc(Cl)cc3Cl)c2)cc1,20 µM (active)
6,CCC(C)C(=O)O[C@@H]1C[C@@]2(C)C(c3ccoc3)OC(=O)CC23OC2(C)O[C@@]14[C@@]1(C)C(CC(=O)OC)C5(C)CC1(O)C(O)(C5OC(=O)C1(C)OC1C)C(OC(C)=O)[C@@]34O2 (stereo not given in full),inactive
7,COc1ccc2c3c1OC1CC(O)C=C[C@@]31CCN(C)C2 (stereo not given in full),inactive
8,C[C@@]12CCC3C(CC[C@@H]4CC(O)CC[C@@]34C)C1CCC2O (stereo not given in full),inactive
9,N#Cc1c(Cl)c(Cl)c(Cl)c(C#N)c1Cl,inactive
10,CN1C2CC3CC1C(O3)C2O (stereo not given),inactive
11,CC1=CC(=O)C2=C(C)C[C@H](O)[C@H]3[C@H](C)C(=O)O[C@@H]3C12 (stereo not given in full),inactive
12,CNC(C)[C@@H](O)c1ccccc1 (stereo not given in full),inactive
13,COC(=O)N(c1ccc(OC)cc1)P1(=S)OCCC(C)O1 (stereo not given),3.98 µM (active)
14,CCN1C[C@]2(COC)C(O)C[C@H](OC)[C@@]34C5C[C@]6(O)C(OC)C(O)[C@](OC(C)=O)(C5C6OC(=O)c5ccccc5)C(C(OC)C23)C14 (stereo not given in full),inactive
15,CC(=O)OC1C2CCC3C1(CC(O)[C@@]1(O)[C@@H](CC(O)C1(C)C)[C@]3(C)O)C[C@@]2(C)O (stereo not given in full),inactive
